Data from ChEMBL document CHEMBL1157539, “Thousands of chemical starting points for antimalarial lead identification” (Nature, 2010).

system: Plasmodium falciparum; assay: GSK_TCMDC: Inhibition of Plasmodium falciparum Dd2 in whole red blood cells, using parasite LDH activity as an index of growth. Test compounds present at 2uM; format: functional

Structure (SMILES)	Inhibition [%]
Cc1ccc(F)c(C(=O)Nc2cccc(-c3nn4ccccc4c3-c3ccnc(Nc4cccc(F)c4)n3)c2)c1F	60
O=C(NCCN1CCOCC1)c1ccc(N2CCC(Oc3ccc4ccccc4c3)CC2)nc1	30
COc1ccc2ccccc2c1C=NN=c1cc(C)[nH]c2cc(C(F)(F)F)ccc12	4
Cc1cccc2nc(-c3ccc(-c4cccc(NC(=O)Nc5ccsc5)c4)s3)[nH]c12	29
CN1CCN(c2ccnc3ccc(NC(=O)Cc4ccc(-c5ccncc5)c5ccccc45)cc23)CC1	100
COc1cc(/C=N/Nc2nc(Nc3ccccc3)nc(Nc3ccccc3)n2)ccc1OCc1ccccc1[N+](=O)[O-]	18
COc1ccc2nccc([C@@H](O)CN3CCC(NCCOc4ccc(F)cc4F)CC3)c2c1.O=C(O)C(=O)O	68
Cl.O=S(=O)(Nc1cc2c(cc1OCCCN1CCCCC1)CCNCC2)c1ccc(-c2ccc(Cl)cc2)cc1	19
Cc1cc(-c2ccc(O)c(CNC3CCCCC3)c2)cnc1N	100
CCCCOc1cc(CNCCCCCCNCc2cc(OCCCC)cc3ccccc23)c2ccccc2c1.CS(=O)(=O)O	92
CC(=O)N/N=C/[C@H](CCc1ccccc1)NC(=O)[C@H](CC(C)C)NC(=O)c1ccc(OCCN2CCOCC2)cc1	87
COc1ccc(O)cc1/C=N/Nc1ccnc2cc(Cl)ccc12	92
c1ccc(-c2cccnn2)cc1	6
O=C(Nc1ccc2c(c1)CN(Cc1ccc(N3CCCC3)o1)CCC2)c1cncs1.O=CO	37
